Experimental findings from ChEMBL document CHEMBL3433997, “St. Jude Leishmania screening dataset” (2016) are described below.

Holding throughout (format): functional
Assay [1] has as its target Solute carrier family 2, facilitated glucose transporter member 1 (Homo sapiens) (UniProt P11166). Briefly: ST_JUDE_LEISH: Cytotoxicity at 2uM final concentration against transgenic Leishmania Mexicana promastigotes LmGLUT1 that are glucose transport deficient and complemented with the human glucose transporter GLUT1. Activity is measured by DNA content using SYBR green in vitro.

Assay [2] addresses Hexose transporter 1 (Plasmodium falciparum) (UniProt O97467). The assay can be described thus: ST_JUDE_LEISH: Cytotoxicity at 2uM final concentration against transgenic Leishmania Mexicana promastigotes LmPfHT that are glucose transport deficient and complemented with the Plasmodium falciparum hexose transporter. Activity is measured by DNA content using SYBR green in vitro.

For assay [3], the target named is Glucose transporter (Leishmania mexicana) (UniProt O61059). Briefly: ST_JUDE_LEISH: Cytotoxicity at 2uM final concentration against transgenic Leishmania Mexicana promastigotes LmGT2 that are glucose transport deficient and complemented with the L. Mexicana glucose transporter 2. Activity is measured by DNA content using SYBR green in vitro.

The structures appear in SMILES notation.

Solute carrier family 2, facilitated glucose transporter member 1 (Homo sapiens), sequence (P11166 whole entry): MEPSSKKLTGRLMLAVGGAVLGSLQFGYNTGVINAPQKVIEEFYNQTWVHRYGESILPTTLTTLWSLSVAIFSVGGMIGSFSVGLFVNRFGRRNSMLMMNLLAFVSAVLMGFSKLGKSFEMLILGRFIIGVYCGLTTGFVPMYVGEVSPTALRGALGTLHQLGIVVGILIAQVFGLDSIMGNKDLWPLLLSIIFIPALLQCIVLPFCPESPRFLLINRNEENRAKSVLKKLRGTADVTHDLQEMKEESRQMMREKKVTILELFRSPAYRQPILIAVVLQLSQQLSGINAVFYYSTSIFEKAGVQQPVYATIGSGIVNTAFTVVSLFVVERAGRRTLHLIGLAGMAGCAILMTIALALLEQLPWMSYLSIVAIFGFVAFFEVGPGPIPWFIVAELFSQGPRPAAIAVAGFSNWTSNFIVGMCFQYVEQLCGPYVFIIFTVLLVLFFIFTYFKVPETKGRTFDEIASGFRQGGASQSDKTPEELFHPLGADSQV

Broadly, the inhibition is the drop in the measured response relative to a control, in per cent. Consider `c1cc(CNc2ncc(-c3ccsc3)c(-c3nccs3)n2)ccn1`, for which the inhibition in assay [1] turned out to be 7.08%; in assay [2], 9.37%; in assay [3], 6.45%.

With `CN1CCC(Oc2ccc(Nc3nccc(NCC(O)c4ccccc4)n3)cc2Cl)CC1` (stereo not given), the inhibition in assay [1] was -2.84%; in assay [2] it was -3.54%; in assay [3] it was -6.09%.

Regarding `Cn1nc(-c2ccc(CNC3CCc4ccccc43)cc2)c2cnc(NCCCN3CCCC3)nc21` (stereo not given), the inhibition in assay [1] amounted to 7.46%; in assay [2], 13.8%; in assay [3], 8.91%.

With `Cc1ccc2nc(Cl)c3cc(C(=O)NCCCN4CCCC4)sc3c2c1`, the inhibition worked out at 8.7% in assay [1], 10.2% in assay [2] and 9.6% in assay [3].

As to `O=C(N[C@@H](CC1CCCCC1)C(=O)NCCN1CCCCC1)c1ccc(O)c(-c2ccc(Cl)c(Cl)c2)c1`, the figures for the inhibition in assay [1], in assay [2] and in assay [3] were 0.75%, 1.44% and 0.7%, respectively.

For the compound `CC(C)(CN)c1cc(-c2ccc(Cl)c(O)c2)c(-c2ccncc2)o1`, the inhibition in assay [1] was determined as 0.01%; in assay [2], 3.22%; in assay [3], 1.62%.

Consider `COc1ccc(CSC2CCCCC23NC(=S)NC3=S)cc1` (stereo not given), for which the inhibition in assay [1] came out at 4.42%; in assay [2], 1.41%; in assay [3], 3.2%.

On to `CN1CCN(c2ccnc3ccc(NC(=O)c4ccc(Cl)c(Cl)c4)cc23)CC1`, for which the inhibition in assay [1] is -1.88%; in assay [2], 0.68%; in assay [3], 0.97%.

`COc1ccc(NC(=O)c2ccc(NC(=O)c3ccc(Cl)cc3)cc2)cc1N1CCN(C)CC1`: the values for the inhibition in assay [1], in assay [2] and in assay [3] were 4.33%, 4.66% and 3.5%, respectively.

`O=C(NCCCCN1CCC(c2ccc3ccccc3c2O)CC1)c1ccc(NC(=O)c2ccc(Cl)cc2)cc1`: the inhibition was -0.08% in assay [1], 1.46% in assay [2] and 0.92% in assay [3].

For `O=C(Nc1ccc(Cl)cc1)Nc1ccc2c(c1)N1CCN=C1S2`, the inhibition is -0.81% in assay [1], -1.2% in assay [2] and 5.02% in assay [3].

With `Cc1cccc2nc(-c3ccc(-c4cccc(NC(=O)Nc5ccc(Cl)c(Cl)c5)c4)s3)[nH]c12`, the inhibition in assay [1] was 0.85%; in assay [2], -0.11%; in assay [3], 0.38%.

As for `CCOc1cc(C(=O)Nc2ccc3nc(N4CCCCC4)cc(C)c3c2)cc(OCC)c1OCC`, the inhibition in assay [1] came to 4.92%; in assay [2], 4.24%; in assay [3] it was 3.07%.

On to `Cc1cc(N2CCC(NS(=O)(=O)c3ccc(F)cc3)CC2)nc(Nc2cccc(C#N)c2)n1`, for which the values for the inhibition in assay [1], in assay [2] and in assay [3] were 39.9%, 46.5% and 41%, respectively.

Take `Cc1cc(N/N=C/c2ccc([N+](=O)[O-])cc2)c2ccc(F)cc2n1`: the inhibition is 2.33% in assay [1], 3.03% in assay [2] and -1.86% in assay [3].
